“And” between values parts separate entries of the source, which are not always exact repeats. Identical values can stand only once. Records with an inconclusive call do not appear. Unmarked numbers belong to inactive results. The source made the active and inactive calls. Calls follow the shape of the dose curve; as a rule, active = well fitted curve in the direction sought with a large enough effect; inconclusive = small, poorly fitted or top-dose-only effect, or another doubt; inactive = no such curve, though single readings can be large; an effect the other way counts as inactive or inconclusive. Non-standard residues stand in square brackets, D forms with d. Residues, ends and D or L forms follow the SMILES beside them. *: point of attachment. Nva = CCC[C@H](N)C(=O)O; Cbz = O=C(OCc1ccccc1)*
How the values were obtained:
[1] = biological target: Cellular tumor antigen p53 (Homo sapiens) (UniProt P04637); test: Primary qHTS for small molecule compounds that upregulate eGFP-tagged delta133p53alpha (in N-terminal) cells. (AID 2060322); conditions: NCI-H358 eGFP-delta133p53alpha fluorescence, 24 h; activation: active compounds read high; also: nearly all actives have a fitted effect of over 75% in size;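 as to activation: cells pre-induced with doxycycline then dosed without doxycycline; series mostly up to about 56 µM; 0% = DMSO vehicle and 100% = reference activator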
Outline: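 NCI-H358 cells pre-induced 24 h with 10 ng/ml doxycycline for eGFP-delta133p53alpha, plated dox-free and exposed 24 h at 37C to titrated compounds. Fixed, Hoechst-stained; gated GFP peak intensity by laser scanning cytometry, normalized to DMSO (0%) and 57.5 uM 5-azacytidine (100%).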

[2] = BET inhibitor-based combinations targeting novel dependencies in MECOM-rearranged (r) AML: SET-2 cell line (AID 2202231); conditions: SET-2 AML cells viability, CellTiter-Glo luminescence, 48 h; viability: active compounds read low, concentration not given here; also: nearly all actives have a fitted effect of over 35% in size;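 as to viability: plate controls were DMSO treated cells for no effect and wells without cells for full effect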
Outline: (§1)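 Cells were plated at 500 per well and exposed to an 11-point dose series of each drug for 48 hr. Viability was measured by CellTiter-Glo luminescence, normalized to DMSO and empty-well controls, and summarized as AUC and per-cell-line Z-AUC.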

[3] = BET inhibitor-based combinations targeting novel dependencies in MECOM-rearranged (r) AML: MV-4-11 cell line (AID 2202233); also: nearly all actives have a fitted effect of over 45% in size
Outline: (§2)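 Activity is given as area under the curve and as Z-AUC, mean-centred within each cell line. It comes from 11-point dose curves normalized to DMSO and empty wells. CellTiter-Glo luminescence was read after 48 hr drug exposure of 500 cells/well.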

[4] = BET inhibitor-based combinations targeting novel dependencies in MECOM-rearranged (r) AML: AML-191 cell line (AID 2202236; also: nearly all actives have a fitted effect of over 35% in size)
Outline: as §1

[5] = BET inhibitor-based combinations targeting novel dependencies in MECOM-rearranged (r) AML: AML-194 cell line (AID 2202237; also: nearly all actives have a fitted effect of over 40% in size)
Outline: as §1

[6] = BET inhibitor-based combinations targeting novel dependencies in MECOM-rearranged (r) AML: HNT-34 cell line (AID 2202234); also: nearly all actives have a fitted effect of over 35% in size
Outline: as §2

[7] = BET inhibitor-based combinations targeting novel dependencies in MECOM-rearranged (r) AML: UCSD-AML1 cell line (AID 2202235); also: nearly all actives have a fitted effect of over 40% in size
Outline: as §2

[8] = BET inhibitor-based combinations targeting novel dependencies in MECOM-rearranged (r) AML: OCI-AML3 cell line (AID 2202232); conditions: Potency: OCI-AML3 viability; also: nearly all actives have a fitted effect of over 35% in size
Outline: as §1
Potency is read from the fitted curve at half-maximal effect.

Cellular tumor antigen p53 (Homo sapiens), sequence (P04637 whole entry, looked up): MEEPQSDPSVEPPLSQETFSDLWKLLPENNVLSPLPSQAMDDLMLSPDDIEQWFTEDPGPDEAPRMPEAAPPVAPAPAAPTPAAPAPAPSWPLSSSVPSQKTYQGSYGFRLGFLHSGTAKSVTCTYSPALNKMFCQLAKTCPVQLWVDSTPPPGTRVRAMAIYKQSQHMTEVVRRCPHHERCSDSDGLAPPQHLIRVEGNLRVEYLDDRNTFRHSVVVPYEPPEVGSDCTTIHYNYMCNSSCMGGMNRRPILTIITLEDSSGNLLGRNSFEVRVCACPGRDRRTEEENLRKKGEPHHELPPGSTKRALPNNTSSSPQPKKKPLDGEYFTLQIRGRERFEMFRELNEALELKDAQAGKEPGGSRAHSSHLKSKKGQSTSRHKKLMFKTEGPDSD

| Structure (SMILES) | activation [1] | viability [2] [%] | Potency [3] | Potency [4] | Potency [5] | Potency [6] | Potency [7] | Potency [1] | Potency [2] | Potency [8] |
| --- | --- | --- | --- | --- | --- | --- | --- | --- | --- | --- |
| Cc1ccc(S(=O)(=O)NC(=O)NN2CC3CCCC3C2)cc1 (stereo not drawn) | 8.47% and 8.97% | 120 | inactive | inactive | inactive | – | – | – | – | – |
| COc1c(N2CCNC(C)C2)c(F)cc2c(=O)c(C(=O)O)cn(C3CC3)c12 (stereo not drawn) | 12.6% and 24.5% | 100 | inactive | inactive | inactive | inactive | inactive | – | – | – |
| O=[N+]([O-])c1cn2c(n1)OC[C@@H](OCc1ccc(OC(F)(F)F)cc1)C2 | 9.64% | 111 | inactive | inactive | inactive | inactive | inactive | – | – | – |
| O=c1c(O)c(-c2ccc(O)cc2)oc2cc(O)cc(O)c12 | 36.9% | 105 | 9.34 µM (active) | 14.8 µM (active) | inactive | – | inactive | – | – | – |
| Cc1cc(Nc2cc(NC(=O)c3c(Cl)cccc3Cl)ccn2)nc(N)n1 | – | – | 0.332 µM (active) | 0.263 µM (active) | 0.332 µM (active) | 0.296 µM (active) | 0.296 µM (active) | 34.3 µM (active) | 3.32 µM (active) | – |
| COC(c1ccccc1)(c1ccccc1)[C@H](Oc1nc(C)cc(C)n1)C(=O)O | -19.8% and -2.24% | 106 | inactive | – | inactive | inactive | inactive | – | – | – |
| CN(C)CCN1C(=O)c2cccc3cc(N)cc(c23)C1=O | – | – | 3.72 µM (active) | 13.2 µM (active) | – | 10.5 µM (active) | – | 34.3 µM (active) | 14.8 µM (active) | – |
| C[C@H](CCC(=O)O)[C@H]1CCC2C3C[C@H](O)[C@@H]4C[C@H](O)CC[C@]4(C)C3CC[C@@]21C (stereo partly drawn) | 10.8% | 119 | inactive | – | inactive | inactive | inactive | – | – | – |
| Cc1nnc(NS(=O)(=O)c2ccc(N)cc2)s1 | -14.2% and -3.76% | 113 | inactive | – | inactive | inactive | inactive | – | – | – |
| CCN(CC)CCOc1ccc(Cc2ccccc2)cc1 | -6.69% and 6.46% | – | inactive | – | inactive | – | inactive | – | 16.6 µM (active) | – |
| CC(C)Oc1ccc2c(=O)c(-c3ccccc3)coc2c1 | -6.21% and -9.21% and 6.6% | 108 | inactive | – | inactive | inactive | inactive | – | – | – |
| CCN(CC)CCCC(C)Nc1nc(C)cc(Nc2ccc3nc(C)cc(N)c3c2)n1 (stereo not drawn) | 4.87% | 116 | 29.5 µM (active) | inactive | inactive | – | inactive | – | – | – |
| Cc1ccc(C(=O)Nc2cccc(C(F)(F)F)c2)cc1Nc1nc(-c2cccnc2)nc2c1cnn2C | 9.99% | – | 16.6 µM (active) | 8.33 µM (active) | 10.5 µM (active) | 9.34 µM (active) | – | – | 20.9 µM (active) | – |
| C[C@]12C=CC(=O)C=C1CC[C@@H]1[C@@H]2[C@@H](O)C[C@@]2(C)[C@H]1CC[C@]2(O)C(=O)CO | -4.18% | 103 | inactive | 0.372 µM (active) | 1.18 µM (active) | inactive | inactive | – | – | – |
| CCCC1OC2C[C@@H]3[C@H]4CCC5=CC(=O)C=C[C@]5(C)[C@H]4C(O)C[C@]3(C)[C@]2(C(=O)CO)O1 (stereo partly drawn) | 16.2% | 98.3 | 20.9 µM (active) | 0.0295 µM (active) | – | – | inactive | – | – | – |
| C[C@H](NC(=O)Cc1cc(F)cc(F)c1)C(=O)N[C@H](C(=O)OC(C)(C)C)c1ccccc1 | 11.5% | 118 | inactive | inactive | inactive | inactive | inactive | – | – | – |
| NC(=O)c1ccc(I)c([N+](=O)[O-])c1 | 13.8% | 105 | 16.6 µM (active) | – | inactive | – | inactive | – | – | – |
| CN1CCN(c2ncc(-c3cc(Cl)cc(Cl)c3Cl)c(N)n2)CC1 | 4.6% | – | 8.33 µM (active) | 16.6 µM (active) | – | – | inactive | – | 23.5 µM (active) | – |
| COc1cc(C)c(Sc2cnc(NC(=O)c3ccc(CNC(C)C(C)(C)C)cc3)s2)cc1C(=O)N1CCN(C(C)=O)CC1 (stereo not drawn) | – | – | 4.17 µM (active) | 14.8 µM (active) | 11.8 µM (active) | 16.6 µM (active) | 14.8 µM (active) | 43.2 µM (active) | 23.5 µM (active) | – |
| O=c1cc(N2CCOCC2)oc2c(-c3cccc4c3sc3ccccc34)cccc12 | 27.5% | – | 4.17 µM (active) | 5.9 µM (active) | – | – | – | – | 9.34 µM (active) | – |
| CCCn1c(=O)c2[nH]c(C34CC5CC3C[C@@H](C5)C4)nc2n(CCC)c1=O | 31.9% | 109 | 20.9 µM (active) | 16.6 µM (active) | inactive | – | inactive | – | – | – |
| CCC[C@@H](C=O)NC(=O)[C@H](CC(C)C)NC(=O)[C@H](CC(C)C)NC(=O)OCc1ccccc1 (Cbz-Leu-Leu-[Nva]-aldehyde) | – | – | 2.95 µM (active) | 2.95 µM (active) | 2.63 µM (active) | 2.63 µM (active) | 3.32 µM (active) | 5.44 µM (active) | 2.09 µM (active) | – |

| Structure (SMILES) | activation [1] | viability [2] [%] | Potency [3] | Potency [4] | Potency [5] | Potency [6] | Potency [7] | Potency [1] | Potency [2] | Potency [8] |
| --- | --- | --- | --- | --- | --- | --- | --- | --- | --- | --- |
| N[C@H](CSC(c1ccccc1)(c1ccccc1)c1ccccc1)C(=O)O | -3.21% | 109 | inactive | – | inactive | – | inactive | – | – | – |
| C=C1c2cccc(O)c2C(O)=C2C(=O)[C@@]3(O)C(O)=C(C(N)=O)C(=O)[C@@H](N(C)C)[C@@H]3[C@@H](O)[C@H]12 | 22.8% | 86.7 | inactive | inactive | inactive | – | inactive | – | – | – |
| C#CCN[C@@H]1CCc2ccccc21 | -13.4% and -11.3% | 116 | inactive | inactive | inactive | inactive | inactive | – | – | – |
| CC(N)C12CC3CC(CC(C3)C1)C2 (stereo not drawn) | -14.2% and 12.7% | 106 | inactive | inactive | inactive | inactive | inactive | – | – | – |
| CN(N=O)C(=O)N[C@@H]1[C@@H](O)[C@H](O)[C@@H](CO)O[C@@H]1O | -14.1% | 101 | inactive | – | inactive | inactive | inactive | – | – | – |
| O=c1ncn2nc(Sc3ccc(F)cc3F)ccc2c1-c1c(Cl)cccc1Cl | 2.34% | – | 20.9 µM (active) | 29.5 µM (active) | inactive | – | – | – | 20.9 µM (active) | – |
| NC(=O)C1CCCc2c1[nH]c1ccc(Cl)cc21 (stereo not drawn) | 10.6% | 104 | inactive | inactive | inactive | inactive | inactive | – | – | – |
| O=C(O)c1ccc(-c2c[nH]c3ncc(-c4ccccc4)cc23)cc1C1CCCC1 | -17.5% | 89.8 | 2.95 µM (active) | – | – | – | inactive | – | – | – |
| CCCCOCCOc1nc(-c2ccc(C(=O)O)c(F)c2)sc1C | 13.4% | 85.8 | – | 2.63 µM (active) | inactive | – | inactive | – | – | – |
| COc1ccc(C[C@@H](C)[C@@H](C)Cc2ccc(OC)c(OC)c2)cc1OC | 11.5% | – | – | – | inactive | inactive | inactive | – | 18.6 µM (active) | – |
| Cc1ccc(NC(=O)c2cccc(N(C)C)c2)cc1NC(=O)c1ccc(O)cc1 | -4.71% | 90.3 | – | inactive | inactive | – | inactive | – | – | – |
| COC(=O)Nc1ccc(-c2nc(N3CCOCC3)c3cnn(C4CCN(C(=O)OC)CC4)c3n2)cc1 | 11.3% | – | 1.18 µM (active) | – | – | – | – | – | – | 4.17 µM (active) |
| O=C(/C=C/N1C[C@H]2C[C@@H]1CN2c1ccccn1)c1ccccc1O | 21.2% | – | – | – | inactive | – | inactive | – | 0.372 µM (active) | – |
| CCOC(=O)c1c(C)n(C)c2ccc(O)cc12 | 6.69% and -7.58% | 110 | – | inactive | inactive | inactive | inactive | – | – | – |
| Cc1cccc(N(C)C(=S)Oc2ccc3ccccc3c2)c1 | 2.82% and 1.76% | 85.9 | – | – | inactive | inactive | inactive | – | – | – |
| CCC(C)(C)C(=O)O[C@H]1C[C@@H](C)C=C2C=C[C@H](C)[C@H](CC[C@@H]3C[C@@H](O)CC(=O)O3)[C@H]21 | -16.4% and -15.4% | 103 | 18.6 µM (active) | inactive | inactive | – | – | – | – | – |
| CSc1cccc(Nc2ncc3cc(-c4c(Cl)cccc4Cl)c(=O)n(C)c3n2)c1 | -0.477% | – | 1.86 µM (active) | – | – | – | – | – | – | inactive |
| Oc1cccc(-c2nc(N3CCOCC3)c3oc4ncccc4c3n2)c1 | 27.8% | – | 0.0525 µM (active) | – | – | – | – | – | – | 0.0661 µM (active) |
| CCCCCCCN(CC)CCCC(O)c1ccc(NS(C)(=O)=O)cc1 (stereo not drawn) | 5.18% | 96.2 | – | inactive | – | inactive | inactive | – | – | – |
| CC(=O)O[C@]1(C(C)=O)CC[C@H]2[C@@H]3C=C(C)C4=CC(=O)CC[C@]4(C)[C@H]3CC[C@@]21C | -26.8% | 110 | – | – | – | 18.6 µM (active) | inactive | – | – | – |
| C[C@]12CC[C@@H]3c4ccc(O)cc4C[C@@H](CCCCCCCCCS(=O)CCCC(F)(F)C(F)(F)F)[C@H]3[C@H]1CC[C@H]2O (stereo partly drawn) | -2.43% | – | 9.34 µM (active) | – | inactive | – | – | – | 4.68 µM (active) | – |
| Cc1cc([C@@H](C)Nc2ccccc2C(=O)O)c2nc(N3CCOCC3)cc(=O)n2c1 | 14.9% | – | 6.61 µM (active) | – | – | – | – | – | – | 1.32 µM (active) |

From PubChem BioAssay (NCATS)
